Counter-ions that a name gives are not always drawn. ± gives the standard deviation of the averaged measurements. The full ranking holds about 1,300 compounds; the median of “normalised cell viability” is about 1, and the lowest 2% start at about 0.14. Many of the other results were omitted from the sample, so the lowest values are more common in it than they were.
Tested on: V-C8 (BRCA2-deficient hamster cells)
Experiment: normalised cell viability (fraction of plate median); higher = more viable cells (less toxic)
Conditions: 5 µM
Summary of the method: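 Hamster V-C8 cells with and without restored BRCA2 were exposed in 96-well plates to library drugs at 5 μM for 3 days (screen 1) or 6 days (screen 2). Cell viability was scored by resazurin assay, then median-plate normalised, averaging triplicate wells.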

`O=C1NCCN1CCN1CCC(c2cn(-c3ccc(F)cc3)c3ccc(Cl)cc23)CC1` [Sertindole] showed a normalised cell viability (treatment time: 3 days) of 0.385 ± 0.019 and a normalised cell viability (treatment time: 6 days) of 0.591 ± 0.069.
For `Cc1oncc1C(=O)Nc1ccc(C(F)(F)F)cc1` [Leflunomide], the normalised cell viability (treatment time: 3 days) was 0.904 ± 0.065 and the normalised cell viability (treatment time: 6 days) was 0.959 ± 0.043.
`CC(=O)O[C@]1(C(C)=O)CC[C@H]2[C@@H]3C=C(Cl)C4=CC(=O)CC[C@]4(C)[C@H]3CC[C@@]21C` [Chlormadinone acetate] showed a normalised cell viability (treatment time: 3 days) of 0.998 ± 0.06 and a normalised cell viability (treatment time: 6 days) of 0.983 ± 0.043.
`C=CC1=C(C(=O)O)N2C(=O)[C@@H](NC(=O)/C(=N\O)c3csc(N)n3)[C@H]2SC1` [Cefdinir] showed a normalised cell viability (treatment time: 3 days) of 1.016 ± 0.0043 and a normalised cell viability (treatment time: 6 days) of 1.01 ± 0.06.
`CNC(=C[N+](=O)[O-])NCCSCc1ccc(CN(C)C)o1` [Ranitidine hydrochloride] showed a normalised cell viability (treatment time: 3 days) of 1.02 ± 0.13 and a normalised cell viability (treatment time: 6 days) of 1.08 ± 0.045.
`c1ccc(-c2ccc(C(c3ccccc3)n3ccnc3)cc2)cc1` (stereo not given) [Bifonazole] was tested, and the normalised cell viability (treatment time: 3 days) was 0.878 ± 0.032 and the normalised cell viability (treatment time: 6 days) was 0.74 ± 0.06.
`CCN(CC)C(=O)Nc1ccc(OCC(O)CNC(C)(C)C)c(C(C)=O)c1` (stereo not given) [Celiprolol HCl] gave a normalised cell viability (treatment time: 3 days) of 1.13 ± 0.12 and a normalised cell viability (treatment time: 6 days) of 0.988 ± 0.031.
`Cc1cc(/C=C/c2ccc3cc(N(C)C)ccc3[n+]2C)c(C)n1-c1ccccc1` [Pyrvinium pamoate] gave a normalised cell viability (treatment time: 3 days) of 0.132 ± 0.0063 and a normalised cell viability (treatment time: 6 days) of 0.172 ± 0.012.
`CN(C)CCOC(c1ccccc1)c1ccccc1.Cn1c(=O)c2[nH]c(Cl)nc2n(C)c1=O` [Dimenhydrinate] gave a normalised cell viability (treatment time: 3 days) of 1.08 ± 0.086 and a normalised cell viability (treatment time: 6 days) of 1.04 ± 0.024.
Work on `CC(O)(P(=O)(O)O)P(=O)(O)O` [Etidronic acid, disodium salt] yielded a normalised cell viability (treatment time: 3 days) of 1.03 ± 0.024 and a normalised cell viability (treatment time: 6 days) of 1.05 ± 0.046.
Compound `CC[C@H](C)C(=O)O[C@H]1CCC=C2C=C[C@H](C)[C@H](CC[C@@H]3C[C@@H](O)CC(=O)O3)[C@H]21` [Mevastatin] has a normalised cell viability (treatment time: 3 days) of 0.23 ± 0.011 and a normalised cell viability (treatment time: 6 days) of 0.229 ± 0.0063.
With `NS(=O)(=O)Cc1noc2ccccc12` [Zonisamide] the normalised cell viability (treatment time: 3 days) was 1.01 ± 0.036 and the normalised cell viability (treatment time: 6 days) was 1.03 ± 0.065.
`C=CC(N)CCC(=O)O` (stereo not given) [Vigabatrin] gave a normalised cell viability (treatment time: 3 days) of 1.04 ± 0.061 and a normalised cell viability (treatment time: 6 days) of 1.03 ± 0.042.
For `COc1cc2c(cc1OC)C(=O)C(CC1CCN(Cc3ccccc3)CC1)C2` (stereo not given) [Donepezil hydrochloride], the normalised cell viability (treatment time: 3 days) was 0.957 ± 0.087 and the normalised cell viability (treatment time: 6 days) was 0.983 ± 0.011.
For `CCN(CC)CCOc1ccc(C(=C(Cl)c2ccccc2)c2ccccc2)cc1` [Clomiphene citrate (Z,E)], the normalised cell viability (treatment time: 3 days) was 0.142 ± 0.002 and the normalised cell viability (treatment time: 6 days) was 0.118 ± 0.011.
With `CS(=O)(=O)c1ccc(C2=C(c3ccccc3)C(=O)OC2)cc1` [Rofecoxib] the normalised cell viability (treatment time: 3 days) was 1.02 ± 0.065 and the normalised cell viability (treatment time: 6 days) was 1.02 ± 0.016.
Compound `N[C@@H](C(=O)N[C@@H]1C(=O)N2C(C(=O)O)=C(Cl)CC[C@H]12)c1ccccc1` [Loracarbef] has a normalised cell viability (treatment time: 3 days) of 1.05 ± 0.1 and a normalised cell viability (treatment time: 6 days) of 1.06 ± 0.033.
With `CC[N+](CC)(CC(=O)Nc1c(C)cccc1C)Cc1ccccc1` [Denatonium benzoate] the normalised cell viability (treatment time: 3 days) was 1.01 ± 0.031 and the normalised cell viability (treatment time: 6 days) was 1.07 ± 0.019.
Work on `COC(=O)Nc1nc2ccc(SC(C)C)cc2[nH]1` [Methiazole] yielded a normalised cell viability (treatment time: 3 days) of 0.214 ± 0.0082 and a normalised cell viability (treatment time: 6 days) of 0.221 ± 0.025.
`CC(C)n1c(/C=C/C(O)CC(O)CC(=O)O)c(-c2ccc(F)cc2)c2ccccc21` (stereo not given) [Fluvastatin sodium salt] gave a normalised cell viability (treatment time: 3 days) of 0.121 ± 0.0047 and a normalised cell viability (treatment time: 6 days) of 0.156 ± 0.004.
Work on `CN1C(C)(C)CCCC1(C)C` [Pempidine tartrate] yielded a normalised cell viability (treatment time: 3 days) of 0.993 ± 0.026 and a normalised cell viability (treatment time: 6 days) of 1.048 ± 0.004.
`Cc1cn([C@H]2C=C[C@@H](CO)O2)c(=O)[nH]c1=O` [Stavudine] was tested, and the normalised cell viability (treatment time: 3 days) was 1.05 ± 0.077 and the normalised cell viability (treatment time: 6 days) was 1.23 ± 0.35.
With `Clc1ccc(CSC(Cn2ccnc2)c2ccc(Cl)cc2Cl)cc1` (stereo not given) [Sulconazole nitrate] the normalised cell viability (treatment time: 3 days) was 0.983 ± 0.067 and the normalised cell viability (treatment time: 6 days) was 0.829 ± 0.043.
`CN(C)CCOc1ccc(/C(=C(/CCCl)c2ccccc2)c2ccccc2)cc1` [Toremifene] showed a normalised cell viability (treatment time: 3 days) of 0.716 ± 0.067 and a normalised cell viability (treatment time: 6 days) of 0.875 ± 0.052.
`COc1ccc(CN2CCN(C(c3ccc(F)cc3)c3ccc(F)cc3)CC2)c(OC)c1OC` [Lomerizine hydrochloride] showed a normalised cell viability (treatment time: 3 days) of 0.881 ± 0.042 and a normalised cell viability (treatment time: 6 days) of 0.799 ± 0.035.
`CC(=O)O[C@H]1C(=O)[C@@]2(C)[C@H]([C@H](OC(=O)c3ccccc3)[C@]3(O)C[C@H](OC(=O)[C@H](O)[C@@H](NC(=O)c4ccccc4)c4ccccc4)C(C)=C1C3(C)C)[C@]1(OC(C)=O)CO[C@@H]1C[C@@H]2O` [Paclitaxel] showed a normalised cell viability (treatment time: 3 days) of 0.193 ± 0.01 and a normalised cell viability (treatment time: 6 days) of 0.199 ± 0.0046.
Work on `CCCNC(C)C(=O)Nc1c(C)csc1C(=O)OC` (stereo not given) [Articaine hydrochloride] yielded a normalised cell viability (treatment time: 3 days) of 1.03 ± 0.024 and a normalised cell viability (treatment time: 6 days) of 1.06 ± 0.084.
`NC[C@@H]1O[C@@H](O[C@H]2[C@H](O)[C@@H](O[C@H]3O[C@H](CO)[C@@H](O)[C@H](N)[C@H]3O)[C@H](N)C[C@@H]2N)[C@@H](O)[C@H](O)[C@H]1O` [Kanamycin A sulfate] showed a normalised cell viability (treatment time: 3 days) of 0.965 ± 0.052 and a normalised cell viability (treatment time: 6 days) of 1.04 ± 0.02.
`O=C(CCCCC(=O)Nc1c(I)cc(I)c(C(=O)O)c1I)Nc1c(I)cc(I)c(C(=O)O)c1I` [Iodipamide] gave a normalised cell viability (treatment time: 3 days) of 1.03 ± 0.06 and a normalised cell viability (treatment time: 6 days) of 0.972 ± 0.029.
For `Cc1ccc2c(c1)c1c3n2CCNC3CCC1` (stereo not given) [Pirlindole mesylate], the normalised cell viability (treatment time: 3 days) was 0.904 ± 0.084 and the normalised cell viability (treatment time: 6 days) was 0.9725 ± 0.0077.
`CCN(CC)CCCC(C)Nc1c2ccc(Cl)cc2nc2ccc(OC)cc12` (stereo not given) [Quinacrine dihydrochloride dihydrate] was tested, and the normalised cell viability (treatment time: 3 days) was 0.123 ± 0.011 and the normalised cell viability (treatment time: 6 days) was 0.108 ± 0.009.
For `Clc1cnccn1` [2-Chloropyrazine], the normalised cell viability (treatment time: 3 days) was 1.03 ± 0.019 and the normalised cell viability (treatment time: 6 days) was 1.02 ± 0.016.
In the case of `CC(C(=O)O)c1ccc(N2Cc3ccccc3C2=O)cc1` (stereo not given) [Indoprofen], the normalised cell viability (treatment time: 3 days) is reported as 1.012 ± 0.0016 and the normalised cell viability (treatment time: 6 days) is reported as 1.08 ± 0.013.
`CC(=O)O[C@H]1C[C@@H]2CC[C@@H]3[C@H](CC[C@@]4(C)[C@H]3C[C@H]([N+]3(C)CCCCC3)[C@@H]4OC(C)=O)[C@@]2(C)C[C@@H]1N1CCCCC1` [Vecuronium bromide] showed a normalised cell viability (treatment time: 3 days) of 1.01 ± 0.047 and a normalised cell viability (treatment time: 6 days) of 1.04 ± 0.036.
Work on `CCCc1cc(=O)[nH]c(=S)[nH]1` [Propylthiouracil] yielded a normalised cell viability (treatment time: 3 days) of 1.02 ± 0.022 and a normalised cell viability (treatment time: 6 days) of 1.025 ± 0.009.
`COCC1=C(C(=O)OC(C)OC(=O)OC(C)C)N2C(=O)[C@@H](NC(=O)/C(=N\OC)c3csc(N)n3)[C@H]2SC1` (stereo not given in full) [Cefpodoxime proxetil] showed a normalised cell viability (treatment time: 3 days) of 1.18 ± 0.025 and a normalised cell viability (treatment time: 6 days) of 1.06 ± 0.086.
`CN(CCCCCCCCCCN(C)C(=O)Oc1cccc([N+](C)(C)C)c1)C(=O)Oc1cccc([N+](C)(C)C)c1` [Demecarium bromide] showed a normalised cell viability (treatment time: 3 days) of 0.828 ± 0.022 and a normalised cell viability (treatment time: 6 days) of 0.812 ± 0.013.
In the case of `CC(=O)OCC(=O)[C@@]1(OC(C)=O)[C@@H](C)C[C@H]2[C@@H]3C[C@H](F)C4=CC(=O)C=C[C@]4(C)[C@@]3(F)[C@@H](O)C[C@@]21C` [Diflorasone Diacetate], the normalised cell viability (treatment time: 3 days) is reported as 1.18 ± 0.074 and the normalised cell viability (treatment time: 6 days) is reported as 1.02 ± 0.051.
With `Nc1ccc(S(=O)(=O)Nc2ccnn2-c2ccccc2)cc1` [Sulfaphenazole] the normalised cell viability (treatment time: 3 days) was 1.01 ± 0.011 and the normalised cell viability (treatment time: 6 days) was 1.03 ± 0.031.
`C=C(CC)C(=O)c1ccc(OCC(=O)O)c(Cl)c1Cl` [Ethacrynic acid] showed a normalised cell viability (treatment time: 3 days) of 1.08 ± 0.038 and a normalised cell viability (treatment time: 6 days) of 1.01 ± 0.048.

Source: the supplement of paper PMC6609913
